hgDAF12 agonist = H. glycines DAF-12 receptor agonists, primary screen, cell-based, luminescence, HEK293, GAL4 fusion, UAS-luciferase. HEK293 GAL4-hgDAF12 UAS-luciferase reporter, agonist luminescence; normalized to butyrate control. AID 687014, 2013. hit rate 1.8% among 370,000. activation, % at 6.8 µM. Nuclear hormone receptor DAF-12 (Heterodera glycines), GAL4 fusion;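 active = activation above a cutoff set at the mean of all screened compounds plus 3 SD, cut at about 10% in these data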
ssDAF-12 act = S. stercoralis DAF-12 nuclear receptor activators, primary screen, cell-based, luminescence, HEK293, GRIP1 co-expression, lit1-tk-luc. AID 652126, 2013. HEK293 ssDAF-12/GRIP1 lit1-tk-luc reporter; % of 3 µM dafachronic acid response. activation, % at 6.8 µM. hit rate 1% among 370,000. Nuclear hormone receptor DAF-12 (Strongyloides stercoralis);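 active = activation above the mean over all tested compounds plus 3 SD, cut at about 0.9% in these data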
DAX1 inh-1 = DAX1 (NR0B1) inhibitors on StAR promoter, primary screen, cell-based, luminescence, SF-1 (NR5A1), full-length DAX-1 | HEK293T StAR-luciferase reporter, SF-1/DAX-1 repression relief | inhibition, % at 6.8 µM | hit rate 1.1% among 370,000 | AID 652010, 2013;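 active = inhibition above the mean over all tested compounds plus 3 SD, cut at about 3.6% in these data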;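 also: higher inhibition means more luminescence from relief of DAX-1 repression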
hcDAF-12 act = H. contortus DAF-12 nuclear receptor activators, primary screen, cell-based, luminescence, HEK293, lit1-tk-luc reporter | activation, % at 6.8 µM | HEK293 hcDAF-12 lit1-tk-luc reporter; 0% DMSO, 100% Δ7-dafachronic acid | hit rate 1.4% among 370,000;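 active = activation above the mean of all tested compounds plus 3 SD, cut at about 5.5% in these data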
SMARCA2 activ = SMARCA2 (BRM) function activators, primary screen, cell-based, luminescence, high throughput. MG213 cells, MMTV-luciferase reporter, dexamethasone, overnight. activation, % at 9.1 µM. hit rate 1% among 370,000. AID 652017, 2013; in the data active = activation above about 7.8%
DAX1 inh-2 = DAX1 (NR0B1) inhibitors, primary screen, cell-based, HEK293, Gal4-DAX1, luciferase luminescence; HEK293 Gal4-DAX1 luciferase reporter; inhibition, % at 6.75 µM; hit rate 0.99% among 340,000; Nuclear receptor subfamily 0 group B member 1 (Homo sapiens), P51843;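 active = inhibition above the mean over all tested compounds plus 3 SD, cut at about 4.2% in these data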;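 also: inhibition shows as a rise in luminescence from relieved DAX1 repression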
Target sequence (P51843 207-470 limits assumed): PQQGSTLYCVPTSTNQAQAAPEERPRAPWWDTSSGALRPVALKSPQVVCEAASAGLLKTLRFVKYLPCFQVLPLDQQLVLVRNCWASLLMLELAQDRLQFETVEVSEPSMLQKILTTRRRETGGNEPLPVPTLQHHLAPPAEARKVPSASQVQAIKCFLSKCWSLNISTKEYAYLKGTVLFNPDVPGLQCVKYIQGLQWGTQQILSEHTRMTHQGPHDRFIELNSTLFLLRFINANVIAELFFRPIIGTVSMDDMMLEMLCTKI
Hits are given with their value; n = inactive; x = not tested or not shown. In the library only some 4.8% were active in any assay of this set; here they are far more common.

SMILES	hgDAF12 agonist	ssDAF-12 act	DAX1 inh-1	hcDAF-12 act	SMARCA2 activ	DAX1 inh-2
O=C(NC1CCCCCCC1)c1ccc(Br)o1	n	n	n	n	n	n
O=[N+]([O-])c1ccc2nc(-c3ccncc3)[nH]c2c1	n	n	n	n	n	n
O=C(N/N=C/C=C\c1ccccc1[N+](=O)[O-])c1ccccn1	10.7	n	n	n	n	n
CCC(C)N(CCNC(=O)c1ccc2c(c1)NC(=O)c1ccccc1S2)C1CCCCC1 (stereo not drawn)	n	n	n	n	n	n
Cc1ccccc1/C=C/C1=NCCN1	n	1.2	n	n	n	n
O=C(Nc1cccc2ccccc12)ON=C1CCCCC1	n	1.0	n	n	n	x
COc1ccc(CCNC(=O)COC(=O)C2=NNC(=O)CC2)cc1	n	n	n	n	n	n
Cc1cccc(Cc2nnc(CCC(=O)N(C)CCc3ccccc3)o2)c1	11.9	n	n	n	n	n
C[C@H]1CCC(=O)N(CCSc2ccc(Br)cc2)CC1	n	n	n	n	n	n
CC(=O)N1N=C(c2ccc(C)cc2)CC1c1ccco1 (stereo not drawn)	n	n	n	n	n	n
Cc1nc2ccc(Cl)cn2c1[N+](=O)[O-]	n	n	n	n	n	n
COc1cc(OC)nc(C(NC(=O)C2CCN(Cc3ccc(N(C)C)cc3)CC2)c2ccc(F)cc2)n1 (stereo not drawn)	n	n	n	n	n	x
COc1cccc(C(=O)Nc2cccc3cccnc23)c1OC	x	x	x	x	x	4.3
CC(=O)c1ccc(OCC(=O)N(CCC2=CCCCC2)c2c(N)n(Cc3ccccc3)c(=O)[nH]c2=O)cc1	n	n	n	n	n	n
CN(CC(=O)N1CCCCCC1)S(=O)(=O)c1ccc(Br)s1	n	n	n	n	n	x
Cc1ccc(-c2csc(NC(=O)COC(=O)c3cccc(S(=O)(=O)N4CCOCC4)c3)n2)cc1	n	n	3.6	n	n	x
C/C(=N\NC(=O)CCn1nnc2ccccc21)c1ccco1	n	n	n	n	n	4.7
CN(C)c1ccc(C(=O)c2ccccc2)cc1	n	2.0	n	n	n	n
CCc1ccc(C(=O)NNC(=O)CCc2nc3ccccc3c(=O)[nH]2)cc1	n	n	3.6	n	n	n
Cc1ccc2nc(NC(=O)c3ccc(N4C(=O)CCC4=O)cc3)sc2c1	n	n	n	5.9	n	n
C=CCN1C=C2C(=O)C(C)(OC(=O)C3CCCC3)C(=O)C=C2C=C1c1ccsc1 (stereo not drawn)	n	1.4	n	n	n	n
COc1ccc(C2C=C(C)Nc3ncnn32)cc1 (stereo not drawn)	n	n	n	n	n	4.6
CNS(=O)(=O)c1cccc(C(=O)OCC(=O)Nc2ccc(OC)cc2[N+](=O)[O-])c1	n	n	n	n	n	4.3
N#Cc1c(NC(=O)CSC2=NCCS2)sc2c1CCCC2	n	n	n	n	n	n
Cc1ccnc(NC(=O)CCCNC(=O)c2ccc(Cl)cc2)c1	n	n	4.0	n	n	n
SMILES	hgDAF12 agonist	ssDAF-12 act	DAX1 inh-1	hcDAF-12 act	SMARCA2 activ	DAX1 inh-2
COc1ccc(NC(=O)CN(C)C(=O)CNC(=O)c2ccc3ccccc3c2)cc1	n	n	n	n	n	4.2
FC(F)(F)c1nnc(N2CCN(c3ccc(Cl)cc3)CC2)s1	n	n	n	n	n	5.2
O=C(CNC(=O)c1cccs1)OCC(=O)c1ccc(Cl)cc1	n	11.9	n	n	n	n
Cc1cc(=O)[nH]c(SCC(=O)NCCC2=CCCCC2)n1	n	n	n	n	n	4.9
COC(=O)c1cccc2c1NC(=O)C2=O	n	n	n	n	n	8.0
CC(C)N1CCN(Cc2cc3ccccc3[nH]2)CC1CCO (stereo not drawn)	n	1.1	n	n	n	n
CCOC(=O)C(C)On1c(-c2ccccc2)nc2ccc([N+](=O)[O-])cc21 (stereo not drawn)	12	n	n	n	n	n
Nc1cc(N)nc(SCC(=O)NCC(=O)Nc2ccc(F)c(F)c2F)n1	n	n	n	n	n	n

Bioassay records from PubChem BioAssay.
